From ChEMBL document CHEMBL4513216, “Probing the Open Global Health Chemical Diversity Library for Multistage-Active Starting Points for Next-Generation Antimalarials” (ACS Infect Dis, 2020)
Screen size: about 69,000 compounds; about 8,600 (12%) showed an effect of 50% or more. The sample holds strong results, similar compounds and a random draw of the others, so the mix is not that of the screen.

system: Plasmodium berghei; test: Screen against P. berghei liver stage (PbLuc), transformed with Luciferase, at 10uM; type: functional, HepG2; settings: tested at 10 uM

Compound | INHIBITION [%]
O=C(CSc1ccncc1)N1CCC2(CC1)c1ccccc1CC2O (stereo unspecified) | -16.8
Cc1c(NC(C)C(C)C)cccc1C(=O)NCc1nnc(C)n1C (stereo unspecified) | -20.8
COCCC(=O)N(CCC#N)c1ccc(C)c(C)c1 | 27
CS(=O)(=O)N1CC[C@H]2O[C@H](C(=O)NCCc3ccccn3)CC[C@H]21 | 54.7
COc1cc(NC(=O)N(C)CC2CC2)ncn1 | 1.84
COCC1CN(Cc2ccc(C)s2)Cc2nnn(C)c21 (stereo unspecified) | 21.4
NC(=O)CNC(c1ccccc1)c1ccccc1 | 6.67
CC(CN1CCOCC1)NC(=O)N1CCN(S(C)(=O)=O)CC1 (stereo unspecified) | -34.4
CNC(=O)CCc1cc(C)nc(C2CCN(c3ccccc3)CC2)c1 | 20.24
CC(C)N(CC(=O)O)Cc1cccc(Br)c1 | 13.2
CCN(CC)C(=O)CN(C)CCn1nc2ccccn2c1=O | -79.8
CN1CCN(C[C@@H]2OC[C@H]3CN(CCc4ccccc4)CC[C@H]32)CC1 | -40
O=C(NC1CC1)N1C[C@H]2CN(Cc3cccc(F)c3)C(=O)[C@H]2C1 | 60.2
CNc1nc(C)c(C(=O)N2CCCCC2CCN2CCOCC2)s1 (stereo unspecified) | 13.6
FC(F)(F)c1n[nH]c2c1CN(CCc1ccccn1)CC2 | 50
Cc1ccccc1C(=O)NC[C@@H]1CCN(C(=O)CN2CCCC2)C[C@H]1O | 44.3
Cc1nn(C)cc1S(=O)(=O)NC1(CN2CCOCC2)CCCCC1 | 28
CN(CCOc1ccc(C#N)cc1)CC1CC1 | -24.7
CC(C(=O)Nc1ccc(C#N)cc1)N1CCc2ccccc21 (stereo unspecified) | -45.2
CCO[C@@H]1CCN(C(=O)c2ccc[nH]2)[C@@H]1Cc1cnn(C)c1 | 29
Cc1cc(C)n(CC(C)NC(=O)NCc2c(C)cc(C)[nH]c2=O)n1 (stereo unspecified) | 50.8
Cc1nc(CN2CCN(C(=O)c3sccc3C)CC2)cs1 | -117
Cn1cc(C2=NOC(C(=O)NC3(c4ccccc4F)CCCC3)C2)cn1 (stereo unspecified) | 45.6
O=C(O)COc1ccc(CN2CCCC(Cc3cccnc3)C2)cc1 (stereo unspecified) | 1.62

Compound | INHIBITION [%]
CN(CCO)C[C@@H]1CN(C(=O)c2cccc(OC(F)F)c2)C[C@@H]1CO | 3.19
CCN(C)C(=O)c1cccc(S(=O)(=O)NCCc2csc(N)n2)c1 | 48
Cc1ccc(C(=O)NCC(O)c2ccc(Cl)s2)c(=O)[nH]1 (stereo unspecified) | 37.2
Cc1n[nH]c(C)c1C1CCCN1C(=O)NCC(=O)Nc1ccccc1 (stereo unspecified) | 22
COc1ccc(-n2cccn2)c(CN2CCOCC(CN(C)C)C2)c1 (stereo unspecified) | 15.2
COc1ccccc1-n1nc(C(C)C)nc1Cc1nnc(N)s1 | 17.6
N#Cc1ccc(N2CCCN(CCCn3cncn3)CC2)cc1 | 9.87
CCC(=O)NCC(=O)NCC1(O)CCC(C(C)(C)C)CC1 (stereo unspecified) | 38.3
CCOc1ccnc(N2CCN(C(=O)c3cccc(C#N)c3)CC2)n1 | -13.7
O=c1oc2ccccc2n1CCN(CC1CCOC1)C1CC1 (stereo unspecified) | 51.3
CN1CCCN(C(=O)c2cnsn2)c2cc(F)ccc21 | 7.77
CC(C(=O)N1CCN(C)CC1)n1cc(Br)cn1 (stereo unspecified) | 21.7
Cc1nc(NCc2ccccn2)c2c(n1)c(C)nn2C | 57.4
O=C1NCCN1C1CCCN(Cc2coc(-c3ccc(F)cc3)n2)C1 (stereo unspecified) | 75.2
Cn1cnc2c1CCN(CC(=O)NC1CCCCNC1=O)C2 (stereo unspecified) | -7.72
Cc1cc(C)n(CC2CN(Cc3nc(C)c(C)o3)CCO2)n1 (stereo unspecified) | -47.6
Cc1cnc(Nc2cccc(C3CCCN3Cc3cn(C)nc3C)n2)s1 (stereo unspecified) | 64.5
Cc1cc(C(=O)NCC(C)N2CCc3ccccc32)no1 (stereo unspecified) | 21.8
CCC1CCCCCN1C(=O)c1cc(C#N)c(SC)[nH]c1=O (stereo unspecified) | 49.9
CCN(CC)c1nc2ccsc2c(=O)n1CCC(=O)NC1CCCC1 | 58.4
O=C(CN1CCC[C@H]1C(=O)O)NCCOc1cccc(Cl)c1 | 16.1
COCCc1noc(CN2CCCC2c2noc(C)n2)n1 (stereo unspecified) | -5.32
O=C(c1cccnc1)N1CC(S(=O)(=O)c2ccc(Cl)cc2)C1 | 29.7
Cc1nc(NCCCn2cccn2)c2c(n1)c(C)nn2C | 57.3

Compound | INHIBITION [%]
CC[C@H](C)Nc1nccc(-c2cnc3sc(C)cn3c2=O)n1 | 39.7
O=C(c1cccs1)N1CC[C@@H]2[C@H]1CCC(=O)N2c1ccccc1 | 40.3
Cn1ccnc1CNC(=O)c1ccnc(C2CCNCC2)c1 | -12.4
O=C(NCCCF)N1CCC(n2ccc(C(F)(F)F)n2)CC1 | 36.3
CCc1c(C)sc2nc3n(CCN(C)C)nc(SC)n3c(=O)c12 | 30.5
Cc1ccc(S(=O)(=O)NCC2COCc3c(C)nnn3C2)cc1F (stereo unspecified) | 24.5
COCCOc1ccc(NC(=O)N(C)Cc2ccsc2)cn1 | 31.8
O=C(NCc1nc(C2CC2)no1)N1CCOC(c2ccccc2F)C1 (stereo unspecified) | 35
Cc1cccc(CN2CCOC3(COCCN(CCN(C)C)C3)C2)n1 (stereo unspecified) | 48.4
Cc1cccc(C)c1OCCNC(=O)CN1CCN(C)CC1C (stereo unspecified) | -17.7
COCC1Cn2nnc(-c3cnn(C)c3)c2CN1Cc1ccc(C)o1 (stereo unspecified) | -1.12
CN(C)c1cc2c(nn1)CCN(C(=O)Cc1ccc3c(c1)CCC3)C2 | 5.8
COC(=O)CC1CCCCN1CC(=O)Nc1ccc(F)cc1Cl (stereo unspecified) | 62.4
COc1cccc2c(=O)n(CCN3CCNCC3)cnc12 | -109
CC(c1nc(C2CC2)no1)N1CCN(CC(=O)N2CCOCC2)CC1 (stereo unspecified) | 10.7
CCNC(=O)CN(CC)C(=O)c1csc(Cc2ccccc2F)n1 | 32
Cn1ccc(C(=O)NC2CCC23CCN(Cc2nccs2)CC3)c1 (stereo unspecified) | 38.2
CCn1cnnc1C1CCN(C(=O)COc2ccccc2OC)CC1 | -41.6
O=C(NCc1ccc(-n2cncn2)nc1)c1cc(Cl)ccn1 | 45
O=C(c1[nH]nc(C2CC2)c1Cl)N1CCN(S(=O)(=O)c2ccccc2)CC1 | 77.6
COCC(=O)N1CCC2(CC1)CC(OC)CO2 (stereo unspecified) | 70.4
COC(=O)N1CCCN(Cn2nc(C)c(Br)c2C)CC1 | 13
O=C(c1cc2c(s1)CCN2C(=O)C1CC1)N1CCCC1 | 23.3
